Assay outcomes: PubChem BioAssay, National Center for Advancing Translational Sciences (NCATS)
NS1 inh = qHTS Assay for Inhibitors of Influenza NS1 Protein Function; Potency, µM (titrated, usually from 46.1 µM); actives 0.4% (n = 270,000); AID 2326, 2010; note: actives are rising curves; nearly all actives have a fitted effect of over 50% in size
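S. cerevisiae expressing influenza A NS1, grown in glucose, washed, then diluted 1:100 into pH 6.0 -URA galactose medium with 23 nl compound. Growth recovery read as OD600; NS1-free strain serves as control.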
Pf growth 48h = Primary qHTS for delayed death inhibitors of the malarial parasite plastid, 48 hour incubation. P. falciparum luciferase growth in erythrocytes, 48 h. Potency, µM (titrated, usually from 28.7 µM), most hits filed as inhibitors. actives 5.9% (n = 310,000); active = well fitted inhibition curve with a large enough effect; inconclusive = small, poorly fitted or top-dose-only effect, or another doubt; inactive = no such curve, though single readings can be large or run the other way
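Firefly luciferase activity from engineered P. falciparum reports growth; inhibitors lower the luminescent signal. Cultures contained 2% hematocrit erythrocytes at 0.1% final parasitemia.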
Shiga inhibitor = A qHTS for Small Molecule Inhibitors of Shiga Toxin; Vero cells, Shiga toxin protein synthesis inhibition reporter; inhibition, % at 38.7 µM; actives 9.2% (n = 290,000); in the data active = inhibition mostly above about 28%, no sharp cut-off; inactive = mostly below about 43%
SARS PLP yeast = qHTS of Yeast-based Assay for SARS-CoV PLP; Potency, µM (top dose mostly 32.9 µM), most hits filed as activators; AID 485353, 2010; S. cerevisiae expressing SARS-CoV PLpro, growth rescue; actives 0.19% (n = 330,000); note: nearly all actives have a fitted effect of over 55% in size
Pf growth 96h = Primary qHTS for delayed death inhibitors of the malarial parasite plastid, 96 hour incubation; P. falciparum luciferase reporter growth, 96 h; Potency, µM (doses to about 28.7 µM), actives largely listed as inhibitors; actives 6.9% (n = 320,000); AID 504834, 2011; active = well fitted inhibition curve with a large enough effect; inconclusive = small, poorly fitted or top-dose-only effect, or another doubt; inactive = no such curve, though single readings can be large or run the other way
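96 h incubation, 37 C, 5% CO2, of luciferase-reporter P. falciparum-infected RBCs (2% hematocrit, 0.05% parasitemia final) with test compounds; endpoint luminescence.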
CHX counter = Cycloheximide Counterscreen for Small Molecule Inhibitors of Shiga Toxin | cell reporter, cycloheximide protein synthesis inhibition counterscreen | max response, % | actives 12% (n = 300,000); in the data active = max response mostly above about 13%, no sharp cut-off; inactive = mostly below about 14%; note: read at 38.3 µM for the half of the compounds with a filed dose
Each line names hits and unclear results; the compound was inactive in the other large screens. Compounds with a hit are over-represented: about 21% of the library has one in this group of screens. Unless noted, calls come from the whole dose curve.

CN(C)CCCN1c2ccccc2Sc2cnccc21	none (no result: Pf growth 48h, Shiga inhibitor, SARS PLP yeast, Pf growth 96h, CHX counter)
COc1ccc(O)c(C(=O)/C=C/c2cc3ccccc3o2)c1	none (no result: Pf growth 48h, Pf growth 96h)
CCCNC(=O)c1cccc(COc2ccccc2OC)c1	Shiga inhibitor 123.3, CHX counter 49.9
CCc1ccc(N2C(=O)CC(Cn3nc(C)cc3C)C2=O)cc1 (stereo not given)	none
COc1ccc(NC(=O)C2CC(=O)N(CCc3ccc(F)cc3)C2)c(OC)c1 (stereo not given)	none
CC(=O)c1cccc(NC(=O)c2ccc(C)o2)c1	Pf growth 96h inconclusive, CHX counter 26 (no result: NS1 inh)
Cc1cccc(C(C)Nc2ccc([N+](=O)[O-])cn2)c1 (stereo not given)	Pf growth 48h inconclusive, Pf growth 96h inconclusive
COc1ccc(Cc2nnc(Nc3ccc(C)cc3)o2)cc1OC	Pf growth 48h 2.9µM, Pf growth 96h inconclusive
Cc1cc(NC(=O)c2cccc(S(=O)(=O)N3CCCCCC3)c2)n(-c2ccccn2)n1	none
O=C(Nc1ccccc1)C1CCCN1S(=O)(=O)c1ccc(Br)cc1 (stereo not given)	none
CCc1nnc(NC(=O)c2nc(S(=O)(=O)Cc3cccc(C)c3)ncc2Cl)s1	Shiga inhibitor 74, CHX counter 58
CCOC(=O)N1CCC(Nc2nc3ccccc3nc2NS(=O)(=O)c2ccc(Cl)cc2)CC1	Shiga inhibitor 95.5, CHX counter 29.6 (no result: Pf growth 96h)
C/C(=N\NC(=O)C(N)=O)c1ccc(O)cc1O	CHX counter 16 (no result: NS1 inh)
Cc1nn(-c2ccc(Cl)cc2)c(NC(=O)C(C)C)c(-c2ccccc2)c1=O	none
Cc1cc(C(=O)NCc2csc(-c3ccccc3)n2)no1	Shiga inhibitor 95, CHX counter 51
Cc1ccc(S(=O)(=O)N2CCC(C(=O)NCC3CCCCC3)CC2)cc1	Pf growth 96h inconclusive
CCOc1ccc(NC(=O)CN2C(=O)COc3ccccc32)cc1	none
CC(=O)Nc1ccc(NC(=S)NC(=O)/C=C/c2ccco2)cc1	Pf growth 96h inconclusive (no result: Shiga inhibitor)
Cc1ccc(NC(=O)CNC(=O)c2ccco2)c(Cl)c1	Shiga inhibitor 46.7, CHX counter 24.5
Cn1c(/C=C/c2ccccc2[N+](=O)[O-])nc2ccccc2c1=O	CHX counter 9.2
Cc1ccc(Nc2nc(-c3cccs3)cs2)nc1	CHX counter 31
COc1ccc2[nH]c3c(NCCCN4CCCC4=O)ncnc3c2c1	none
C=CCNC(=S)Nc1cccc2[nH]ncc12	none (no result: NS1 inh)
COc1ccc(OC)c(C2Nc3nc4ccccc4n3C(C)=C2C(=O)Nc2ccc(C)cc2C)c1 (stereo not given)	NS1 inh inconclusive, Pf growth 48h 7.38µM (no result: Pf growth 96h)
O=C(NC(=S)NNC(=O)c1cnccn1)c1ccc(F)cc1	Pf growth 48h 14.7µM, SARS PLP yeast inconclusive (no result: NS1 inh)
O=C(Nc1cccc([N+](=O)[O-])c1)c1cc2ccccc2cc1O	Pf growth 48h 5.2µM, Shiga inhibitor 108, Pf growth 96h 1.9µM, CHX counter 49
CN1CCN(c2ccccc2NC(=O)c2ccc(-c3ccc(Cl)c(Cl)c3)o2)CC1	none
Cc1ccc(OCCCC(=O)ON=C(N)c2ccccc2C)cc1	none (no result: NS1 inh, Shiga inhibitor, CHX counter)
CCn1cc(/C=N\NC(=O)Cc2ccc(Cl)cc2)cn1	none
O=C(CSc1nncc2ccccc12)Nc1ccc(C(=O)O)cc1	Pf growth 96h inconclusive, CHX counter 21
Nc1ncc(Br)cc1S(=O)(=O)NCCc1ccccc1	none
Cc1ccc(CN2CCC(n3nccc3NC(=O)CCOc3ccccc3)CC2)cc1C	Pf growth 48h inconclusive, Pf growth 96h inconclusive
CN(C)/C=C(\C#N)C(=O)Nc1ccc(O)cc1F	none
c1ccc2oc(-c3csc(NCC4CCCO4)n3)cc2c1 (stereo not given)	Shiga inhibitor 74.0, CHX counter 30.0 (no result: NS1 inh)
O=C(Cc1ccccc1)OCc1ccccc1	none (no result: NS1 inh, Shiga inhibitor, CHX counter)
CCc1noc(C)c1C(=O)N1CCCC(CCC(=O)NCc2ccc(F)c(F)c2)C1 (stereo not given)	Pf growth 48h inconclusive, Pf growth 96h inconclusive
O=C(c1nn2c(C(F)(F)F)cc(-c3cccs3)nc2c1Cl)N1CCCc2ccccc21	Shiga inhibitor 79.8, Pf growth 96h 10.4µM, CHX counter 47.9
COc1cc(/C=N/NC(=O)CSc2ccccn2)ccc1OC(C)C	Shiga inhibitor 68, CHX counter 39
CCOc1ccc(C(=O)C(C)OC(=O)Cn2[nH]c(=O)c3ccccc3c2=O)cc1 (stereo not given)	none
